# Shown are actives, neighbours in structure and some others; about 2.3% of the full set was active somewhere.
# M1 PAM parental – counter-screen for M1 PAMs: effect in parental CHO-K1 cells; hit rate 0.02% among 360,000; AID 602247; ATP EC20, Fluo-8 calcium fluorescence; 0% at ATP EC20, 100% at ATP max; activation, % at 3 µM;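 active means activation above the run cutoff, the mean activation of all test compounds plus 3 SD, cut at about 40% in these data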;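 further: peak over basal fluorescence ratio in a 140 s read after ATP addition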
# M1 ag parental – nonselective activator or artifact in parental CHO-K1 cells. hit rate 0.48% among 360,000. Fluo-8 calcium fluorescence; scaled to maximal ATP response, vehicle zero. activation, % at 3 µM; in the data active means activation above about 15%;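 further: untransfected CHO-K1 host cells lacking M1 receptor as counterscreen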
# M1 ag – agonists of human M1 muscarinic receptor | P11229 | CHO-K1 hM1, Fluo-8 calcium fluorescence, agonist mode; 0% DMSO, 100% acetylcholine EC100 | activation, % at 3 µM | hit rate 0.33% among 360,000 | AID 588814;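 active means activation above the run's mean compound activation plus 3 SD, cut at about 16% in these data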;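 further: peak over basal fluorescence ratio within a 140 s kinetic read after compound addition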
# Target sequence (P11229 whole entry, looked up): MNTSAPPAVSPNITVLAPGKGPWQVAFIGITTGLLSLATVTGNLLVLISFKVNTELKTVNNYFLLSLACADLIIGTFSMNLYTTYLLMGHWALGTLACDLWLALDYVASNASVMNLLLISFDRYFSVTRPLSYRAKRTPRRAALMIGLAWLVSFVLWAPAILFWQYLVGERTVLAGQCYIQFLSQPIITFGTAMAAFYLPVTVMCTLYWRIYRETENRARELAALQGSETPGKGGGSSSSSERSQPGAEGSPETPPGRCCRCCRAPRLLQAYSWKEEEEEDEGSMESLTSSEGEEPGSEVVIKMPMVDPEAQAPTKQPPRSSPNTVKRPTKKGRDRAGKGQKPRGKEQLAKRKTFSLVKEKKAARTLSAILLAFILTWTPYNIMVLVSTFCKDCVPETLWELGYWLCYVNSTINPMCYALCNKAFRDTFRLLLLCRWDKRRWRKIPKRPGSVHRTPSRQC
# CHO-K1 Ca antag – M1 antagonist counterscreen hit in parental CHO-K1 cells | ATP-induced calcium, Fluo-8 fluorescence | inhibition, % at 3 µM | hit rate 0.6% among 360,000 | AID 602250;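 active means inhibition above a per-plate cutoff, the plate's mean sample inhibition plus 3 SD, cut at about 24% in these data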;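 further: 0% = DMSO plus EC80 ATP and 100% = DMSO alone without ATP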
# M1 PAM – human CHRM1 positive allosteric modulation | P11229 | CHO-K1 hM1, Fluo-8 calcium fluorescence, ACh EC20; 0% = ACh EC20, 100% = maximal ACh | activation, % at 3 µM | hit rate 0.088% among 360,000 | AID 588819; in the data active means activation above about 19%, passing the limit was not always enough
# CHRM1 antagonist – blocks human M1 muscarinic receptor. inhibition, % at 3 µM. hit rate 1.3% among 360,000. CHO-K1 hM1, Fluo-8 calcium fluorescence, ACh EC80 antagonist. P11229;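 active means percent inhibition above its own plate's cutoff, namely the mean of that plate's compound wells plus 3 SD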;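 further: peak over basal fluorescence ratio during 140 s after agonist addition; 0% = ACh EC80 plus DMSO and 100% = DMSO alone without agonist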
# * = called active by the depositor; . = no result shown.
SMILES,M1 PAM parental,M1 ag parental,M1 ag,CHO-K1 Ca antag,M1 PAM,CHRM1 antagonist
CCOC(=O)[C@]12CCC=C1N(Cc1ccccc1)C(=O)[C@H](CC(=O)NCc1cccc(C(F)(F)F)c1)C2,-3,0,.,-9,.,.
CC(C)CNC(=O)C1(C)CCN1C(=O)c1ccc(C(C)(C)C)cc1 (stereo not drawn),13,6,2,-25,5,-18
O=C1CN(C(=O)COC(=O)c2oc3ccccc3c2COc2ccccc2)c2ccccc2N1,-5,0,-4,4,2,-2
Fc1ccc(N2CCN(Cc3cn[nH]c3-c3ccccc3)CC2)cc1,-11,0,1,4,-7,14
COCCCNC(=O)N1c2ccccc2Sc2ccccc21,15,1,-7,-6,19,-21
C[C@H]1CN([C@@H](C)CO)C(=O)CCCn2nncc2CO[C@@H]1CN(C)Cc1ccc(-c2ccccc2)cc1,4,5,-5,3,-26,37*
O=C(CN(C1CCCCC1)S(=O)(=O)c1ccccc1)N1CCCC1,4,0,-2,-18,8,-6
CN(Cc1cccs1)c1nc(-c2cccnc2)nc2ccccc12,-6,3,-8,-9,-19,35*
COc1ccc(S(=O)(=O)N2CCCCC2c2cc(C(=O)NCc3ccccc3)no2)cc1 (stereo not drawn),14,2,-3,-3,5,-18
COc1ccc(NC(=O)C2(C)CCN2Cc2cccc(OC)c2F)cc1OC (stereo not drawn),6,3,-3,1,0,-5
CC(Oc1cccc(Cl)c1)C(=O)Nc1ccc(S(=O)(=O)NC2=NCCCCC2)cc1 (stereo not drawn),3,12,12,-8,7,-8
c1ccc2c(c1)CSc1ccccc1N2,4,0,-8,0,2,-15
CCC(=O)N1CCC(C)(C(=O)NCc2ccc(F)cc2)C1 (stereo not drawn),21,1,-6,-13,-3,2
CN(C)C1(CNC(=O)Nc2ccccc2)CCCCC1,13,1,-8,-8,7,-9
O=c1[nH]c(/C=C\c2cccc(Cl)c2)nc(O)c1[N+](=O)[O-],-10,-1,-2,9,0,-5
CCOC(=O)C1CCCN(c2cc(=O)n(C3CCCCC3)c(=O)[nH]2)C1 (stereo not drawn),9,1,31*,3,1,6
C(=C\c1ccco1)/C=N/n1cnnc1,-9,0,2,26*,10,-5
Cn1c(=O)c2c(-c3ccccc3)n(CCCN3CCOCC3)cc2n(C)c1=O,-5,0,-3,29*,0,7
COC(=O)c1cccc(NC(=O)NC(=O)c2ccc(Cl)cc2)c1,25,1,-1,-17,8,-18
CC1(C(=O)NS(=O)(=O)c2ccc(Cl)cc2)CCN1C(=O)c1ccco1 (stereo not drawn),16,0,-2,-9,-3,3
COc1ccc(OC)c(CN2C(=O)c3ccccc3C2c2nnnn2C(C)C)c1 (stereo not drawn),17,0,.,-13,.,.
Cc1nc(CN(C)c2ncnc3ccc(-c4ccc5c(c4)OCO5)cc23)cs1,0,3,-7,10,-18,14
COc1ccc(CN2C(=O)CCCC2(C)c2nc3ccccc3[nH]2)cc1 (stereo not drawn),8,0,.,-14,.,.
CC(=O)CC1c2ccccc2C=C(c2ccsc2)N1c1ccc(-c2cccs2)cc1 (stereo not drawn),19,2,.,-19,.,.
O=C(O)c1ccc2c(c1)C(=O)N(c1cccc(-c3nc4ccccc4s3)c1)C2=O,-6,0,-4,24*,2,-6
SMILES,M1 PAM parental,M1 ag parental,M1 ag,CHO-K1 Ca antag,M1 PAM,CHRM1 antagonist
Cc1ccc(NC(=O)c2cc(-c3cc(C)c(C)cc3O)n[nH]2)cc1C,-1,-1,6,10,28*,-24
COc1ccc(C(=O)C2CCCN(C3Cc4ccccc4C3)C2)cc1OC (stereo not drawn),-10,0,-9,2,-27,90*
CCOc1ccc(CCN2C(=O)C(=O)N([C@@H](Cc3ccccc3)CN3CCC[C@H]3CN3C(=O)C(=O)NC[C@@H]3Cc3ccccc3)C[C@@H]2CC(C)C)cc1,-9,0,.,4,.,.
CCOC(=O)N1CCN(C(=O)CSCc2ccc(C)cc2)CC1,-8,0,0,26*,-1,18
COC(=O)[C@]12CCCCC=C1N(CCC1=CCCCC1)C(=O)[C@H](CC(=O)N1CCCCC1)C2,8,5,.,-9,.,.
Cn1ccc2c(/C=C/c3ccc(F)cc3)cc3c(c21)C1CCC3O1 (stereo not drawn),12,0,-6,7,7,-9
O=C(OCCN1CCCCC1)C1(c2ccccc2)CCCC1,5,2,-15,-2,-38,100*
CC1(C)CC(=O)c2c(oc3ccc(NS(=O)(=O)c4ccc(C(=O)O)cc4)cc23)C1,-18,0,5,25*,19,-1
O=C1c2cccc3cccc(c23)C(=O)N1CCCc1n[nH]c(=S)n1-c1ccccc1,-10,0,0,17,-8,31*
O=C(c1ccc2c(c1)OCO2)C1CCCN(Cc2cccn2-c2cccnc2)C1 (stereo not drawn),5,3,-5,-12,-8,10
CCCCc1ccc(N/C(N)=N/c2nc(C)cc(C)n2)cc1,-28,42*,35*,46*,-28,83*
CCC1(c2ccc(F)cc2)NC(=O)N(CC(=O)N2c3ccccc3CC2C)C1=O (stereo not drawn),14,12,27*,-19,-1,6
Cn1nc(C2CC2)cc1NC(=O)C1(C)CCN1C(=O)Cc1ccc(-c2ccccc2)cc1 (stereo not drawn),-11,6,0,10,-13,30*
CC(C)Oc1ccc(CNC(=O)CC(c2ccccc2)c2cc(Cl)ccc2O)cc1 (stereo not drawn),9,1,-6,-11,0,7
O=C(Nc1ccccc1C(=O)N1CCCC1)c1ccccc1,-14,0,16*,15,5,16
Cc1ccc(S(=O)(=O)N2CCCC(C(=O)NCCc3ccc4c(c3)OCO4)C2)cc1 (stereo not drawn),-6,0,-4,24*,3,-9
CCN(c1ccc(NS(=O)(=O)c2cc(Cl)ccc2Cl)cc1)C(C)C,14,0,-13,-13,-26,76*
CC[N+](CC)(CC#Cc1ccccc1)CC#Cc1ccccc1,8,0,-7,-11,-20,42*

# Compound activity: PubChem BioAssay, The Scripps Research Institute Molecular Screening Center
